# High-throughput results as filed in PubChem BioAssay.
# CHT allo act – allosterically activates the human high affinity choline transporter; 0.49% of 310,000 active; CHT-expressing cells, membrane potential dye, choline EC20; stronger effect = higher value; LV-AA mutant CHT in HEK293 cells; B-score at 10 µM;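 active = initial fluorescence not abnormally high and integrated response B-score, plate-corrected, over 3 SD above library mean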
# Target sequence (Q9GZV3 whole entry, looked up): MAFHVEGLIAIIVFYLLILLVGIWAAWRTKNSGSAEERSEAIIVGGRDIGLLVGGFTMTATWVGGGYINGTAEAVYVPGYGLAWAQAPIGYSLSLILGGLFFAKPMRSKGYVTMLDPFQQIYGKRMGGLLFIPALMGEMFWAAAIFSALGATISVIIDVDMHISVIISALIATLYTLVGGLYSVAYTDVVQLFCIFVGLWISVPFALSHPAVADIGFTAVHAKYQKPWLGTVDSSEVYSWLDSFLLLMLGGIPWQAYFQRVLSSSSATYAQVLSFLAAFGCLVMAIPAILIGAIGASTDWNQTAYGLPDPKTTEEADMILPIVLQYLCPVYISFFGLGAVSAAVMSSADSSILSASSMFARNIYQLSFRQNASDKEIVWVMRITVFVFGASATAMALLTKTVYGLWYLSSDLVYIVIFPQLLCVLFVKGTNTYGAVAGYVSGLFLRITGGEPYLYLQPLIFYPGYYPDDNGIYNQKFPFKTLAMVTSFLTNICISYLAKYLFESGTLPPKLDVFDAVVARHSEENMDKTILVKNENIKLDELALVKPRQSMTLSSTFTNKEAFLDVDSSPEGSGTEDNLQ
# MEKK2wt PB1 HTS – raises or lowers MEK5 binding to wildtype human MEKK2 PB1 domain; Q9Y2U5; bead flow cytometry, Alexa488-MEK5 binding to MEKK2 WT; actives lie on both sides; binding response (% of control), % at 10 µM; 1.1% of 290,000 active; in the data active = binding response below about 67% or above about 130%
# MEKK2mut PB1 HTS – signal of MEK5 binding to mutant human MEKK2 PB1 domain. 0.35% of 290,000 active. AID 1530. percent response, % at 10 µM. bead flow cytometry, Alexa488-MEK5 binding to MEKK2 mutant; in the data active = percent response above about 24%, passing the limit was not always enough
# SUMO Mot1 rescue – inhibitors of SUMOylation pathway: yeast Mot1-301 growth rescue; S. cerevisiae Mot1-301 growth rescue, ATP luminescence, 38.5C; percent above DMSO median, 100 means doubled; 1% of 320,000 active; growth rescue, % at 18.8 µM;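 active = every valid replicate shows activation above 250% relative to neutral control wells; inactive = the rest, any valid replicate at or below 250%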
# MEKK3 PB1 HTS – modulators (inhibitors or enhancers) of MEK5 binding to human MEKK3 PB1 domain. Q99759. bead-based flow cytometry, Alexa488-MEK5 binding to MEKK3; actives lie on both sides; 0 = blocked by unlabeled MEK5, 100 = vehicle. binding response (% of control), % at 10 µM. 1.4% of 290,000 active. AID 1529;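 active = binding response more than 3 SD above or below the average of its plate-row segment, actives on both sides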;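 note: Alexa488 bead fluorescence after subtracting the streptavidin-only scavenger bead signal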
# CHT block – inhibitors of human choline transporter CHT | 0.86% of 310,000 active | CHT-expressing cells, membrane potential dye, choline response; stronger effect = lower value | Q9GZV3 | AID 488975 | B-score at 10 µM;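 active = B-score over 3 SD under the library average, and starting fluorescence ratio not unusually high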;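 note: choline stimulus applied at its EC90 after an EC20 pre-addition; B-score computed on integrated fluorescence ratio after choline addition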
# CHT activ conf – confirmation of human choline transporter (CHT) activators; shares compounds with CHT allo act; CHT-expressing cells, membrane potential dye fluorescence (FDSS); % of choline EC20–EC90 response window; HEK293 expressing CHT LV-AA mutant; choline added at its EC20; activation, % at 10 µM; 91% of 2,500 active; AID 504833;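 active = primary screen active, with duplicate mean activation above negative control mean plus 3 SD, cut at about 11% in these data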
# HEK293 MP dye – activity in parental HEK293 cells lacking CHT; ratio readout change at 10 µM, hits read low; AID 623908; 62% of 2,500 active; membrane potential dye fluorescence (FDSS); measured after EC20 choline addition; shares compounds with CHT allo act;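 active = duplicate-averaged ratio beyond 3 SD from buffer wells, up or down, though filed actives are nearly all decreases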
# Numbers stand for hits; – = inactive; · = no result given. Hits are enriched below; roughly 4.1% of the tested compounds scored in any of these assays.
SMILES,CHT allo act,MEKK2wt PB1 HTS,MEKK2mut PB1 HTS,SUMO Mot1 rescue,MEKK3 PB1 HTS,CHT block,CHT activ conf,HEK293 MP dye
O=[N+]([O-])c1ccc(OC/C=C2\Oc3ccc([N+](=O)[O-])cc3C2N2CCOCC2)cc1 (configuration not stated),7.5,–,–,–,–,–,30,–
CSc1ccccc1C(=O)C1CCCN(S(=O)(=O)c2c(C)noc2C)C1 (configuration not stated),–,–,–,–,–,–,·,·
O=C(OCCCOC(=O)c1ccc(Br)o1)c1ccc(Br)o1,–,·,·,–,·,–,·,·
CC(=O)OCCCn1c(C)[n+](C)c2cc(Cl)c(Cl)cc21,9.7,–,–,–,–,–,67,-62
COc1ccc(C(N)c2nccc3cc(OC)c(OC)cc23)cc1OC (configuration not stated),7.3,–,–,–,–,–,53,-41
Cc1ccc(N=C(NOC(=O)c2ccccc2)c2nonc2N)c(C)c1,–,–,–,–,–,–,·,·
Cc1cc(Nc2ncc(Cl)cc2Cl)n(-c2ccccc2C)n1,8.82,–,–,–,–,–,42.1,–
Cc1ccc2c(c1)c(-c1ccccc1)nc1nncn12,–,–,–,–,–,–,38,-32
O=C(O)c1ccc(N2C(=O)c3cccc(Oc4ccc(Cl)cc4)c3C2=O)cc1,–,–,–,–,–,–,·,·
CC1(CC(=O)N/N=C/c2cc(Br)c(O)cc2O)OCCO1,–,–,–,–,–,–,·,·
COc1cc(-c2nc3ccccn3c2NCC2CCCO2)ccc1O (configuration not stated),–,–,–,–,–,–,44,-47
CC(OC(=O)CCN1C(=O)C2CC=CCC2C1=O)C(=O)Nc1cccc(Cl)c1 (configuration not stated),–,·,·,–,·,–,·,·
CC(=O)Nc1ccc(NC(=O)c2c(C)c(-c3ccccc3)nc3ccccc23)cc1,–,·,·,–,·,–,·,·
CC(C)CC(=O)N=Nc1c(O)[nH]c2ccccc12,–,–,–,–,–,–,·,·
CCOC(=O)c1cnc2c(c(C)nn2C)c1Oc1ccc(Cl)cc1,6.39,–,–,–,–,–,27.0,–
CCOC(=O)c1c(N)sc2c1CCC(C)C2 (configuration not stated),–,–,–,–,–,–,·,·
COc1cc2[nH]c(C(=O)N3CCc4ccccc43)cc2c(OC)c1OC,–,–,–,–,–,–,·,·
CCOC(=O)c1ccccc1NC(=O)c1ccc2c(SCC(=O)O)c3c(nc2c1)CCCC3,–,–,–,–,–,–,·,·
COc1ccc(-c2cc(C(=O)N/N=C(\C)c3cccnc3)c3ccccc3n2)cc1,–,–,–,–,–,–,·,·
CNC(=O)Cn1c(C)cc(=O)c2cccc(OC)c21,13,–,–,–,–,–,64,-89
CCOCCCNC(=S)Nc1ccc2nc(N3CCCC3)cc(C)c2c1,–,–,–,–,–,–,32.2,-51.6
CCn1cc(C(=O)O)c(=O)c2cc(F)c(N3CCN(C(=S)NC(=O)c4ccccc4)CC3)cc21,–,–,–,–,–,–,·,·
O=C(CSc1ccc2nnc(-c3cccnc3)n2n1)NCC1CCCO1 (configuration not stated),–,–,–,·,–,–,11.2,–
COc1ccc(N2CCN(c3oc(COc4ccc(Cl)cc4Cl)nc3C#N)CC2)cc1,9.5,–,–,–,–,–,27,–
Cc1oc(-c2ccc(Cl)cc2)nc1CN1CCC(C(=O)NCCCN2CCOCC2)CC1,–,–,–,–,–,–,·,·
SMILES,CHT allo act,MEKK2wt PB1 HTS,MEKK2mut PB1 HTS,SUMO Mot1 rescue,MEKK3 PB1 HTS,CHT block,CHT activ conf,HEK293 MP dye
C=CCNC(=S)N1CCN(CCN=CC2=C(O)CC(c3cccs3)CC2=O)CC1 (configuration not stated),–,–,–,–,–,–,·,·
COc1cccc(C2SCC(=O)N2c2ccc(Br)cc2)c1OC (configuration not stated),–,–,–,–,–,–,·,·
COc1ccc(N2CCN(C(=O)COc3ncnc4ccccc34)CC2)cc1,–,–,–,–,–,–,·,·
CCOc1ccc2c(c1)sc(N)[n+]2Cc1cc(C)cc2cccnc12,11,–,–,–,–,–,52,-34
O=C(Cc1n[nH]c(=O)c2ccccc12)NC(c1ccccc1)c1ccccc1,–,–,–,–,–,–,·,·
Cc1c(O)ccc2c(CN3CCN(CCO)CC3)cc(=O)oc12,17,–,–,–,–,–,66,-70
O=C(COC(=O)c1c2c(nc3ccccc13)CCCCC2)NCc1ccc2c(c1)OCO2,8.71,–,–,–,–,–,35.8,–
CNC(=S)NCCc1ccccc1,–,–,–,–,–,–,·,·
Cc1cc(C)nc(NC(N)=NC(C)c2ccccc2)n1 (configuration not stated),6.3,–,–,–,–,–,45,-34
COc1ccc(C(=O)N=C2SC3CS(=O)(=O)CC3N2c2ccc(N(C)C)cc2)cc1OC (configuration not stated),–,–,–,–,–,–,·,·
CN1CCN(c2ccccc2NC(=O)c2cccc([N+](=O)[O-])c2)CC1,–,–,–,–,–,–,52.3,-43.7
O=C(O)C(c1ccccc1)N1C(=O)/C(=C\c2ccc(-c3ccccc3Cl)o2)SC1=S (configuration not stated),–,–,–,–,–,–,·,·
Cc1ccc(Cl)cc1NC(=O)c1ccccc1OCC(=O)Nc1ccc(Cl)cc1,–,–,–,–,–,–,·,·
Cc1ccc(Cl)cc1N1CCN(C(=O)C2CCC(=O)N(C3CCCCCC3)C2)CC1 (configuration not stated),9.2,–,–,–,–,–,24,–
COCCNC(=O)Nc1ccc2c(c1)N(C)C(=O)CS2,–,–,–,–,–,–,·,·
COc1ccc(-c2csc3nc(C)nc(N4CCCCC4)c23)cc1OC,–,–,–,–,–,–,26.7,–
CCOC(=O)CCCCCC(=O)Nc1ccc2c(c1)C(=O)N([C@H](C)CO)C[C@@H](C)[C@H](CN(C)S(=O)(=O)c1cn(C)cn1)O2,·,·,·,–,·,·,·,·
CCOc1ccc(-n2c(-c3ccccc3)c[n+]3c2CCCCC3)cc1,13,–,–,–,–,–,44,–
Cc1cccc(NC(=O)C2CCCN(S(=O)(=O)c3cccs3)C2)c1C (configuration not stated),–,–,–,–,–,–,·,·
CN1CCN(c2ccc([N+](=O)[O-])cc2NC(=O)c2ccccc2)CC1,8.48,–,–,–,–,–,62.2,-87.8
